Assay outcomes from PubChem BioAssay.
Pf growth 96h: P. falciparum growth inhibition at 96 hours; Potency, µM (series often up to 28.7 µM), inactives show at the highest dose activity change, negative = inhibition, hits mostly inhibitors; P. falciparum luciferase reporter growth, 96 h; actives 6.9% (n = 320,000); further: potency means the concentration at half of the fitted maximal effect; on the % scale 0 is the no-effect control and ±100 the full control effect
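Cell-based qHTS: luciferase-tagged P. falciparum in erythrocytes (2% hematocrit, 0.05% parasitemia final) incubated with compounds for 96 hours, 37 C, 5% CO2; luciferase detection reagent then added and luminescence measured.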
Cycloheximide cs: affects cycloheximide protein synthesis inhibition readout, counter-screen; cell reporter, cycloheximide protein synthesis inhibition counterscreen; max response, %; actives 12% (n = 300,000); AID 2314; in the data active means max response mostly above about 13%, no sharp cut-off; inactive means mostly below about 14%; further: read at 38.3 µM for the half of the compounds with a filed dose; 0% is about no effect
Pf growth 48h: inhibits P. falciparum growth in the first generation, 48 h; P. falciparum luciferase growth in erythrocytes, 48 h; Potency, µM (top dose mostly 28.7 µM), inactives show at the highest dose activity change, negative = inhibition, actives largely listed as inhibitors; AID 504832; actives 5.9% (n = 310,000); further: potency means the concentration at half of the fitted maximal effect; on the % scale 0 is the no-effect control and ±100 the full control effect
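Erythrocytes infected with P. falciparum carrying an integrated firefly luciferase reporter (2% hematocrit, 0.1% parasitemia final) were exposed to compounds in RPMI 1640 with 0.5% Albumax at 37 C, 5% CO2. Growth inhibition was scored as reduced luminescence.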
LmPK inh: inhibitors of Leishmania mexicana pyruvate kinase; purified LmPK, Kinase-Glo ATP luminescence, 1 h; actives 0.37% (n = 290,000); Q27686; AID 1721; Potency, µM (titrated, usually from 57.5 µM), inactives show at the top dose activity change, negative = inhibition, most hits filed as inhibitors; further: potency means the concentration at half of the fitted maximal effect; on the % scale 0 is the no-effect control and ±100 the full control effect
Target sequence (Q27686 whole entry, looked up): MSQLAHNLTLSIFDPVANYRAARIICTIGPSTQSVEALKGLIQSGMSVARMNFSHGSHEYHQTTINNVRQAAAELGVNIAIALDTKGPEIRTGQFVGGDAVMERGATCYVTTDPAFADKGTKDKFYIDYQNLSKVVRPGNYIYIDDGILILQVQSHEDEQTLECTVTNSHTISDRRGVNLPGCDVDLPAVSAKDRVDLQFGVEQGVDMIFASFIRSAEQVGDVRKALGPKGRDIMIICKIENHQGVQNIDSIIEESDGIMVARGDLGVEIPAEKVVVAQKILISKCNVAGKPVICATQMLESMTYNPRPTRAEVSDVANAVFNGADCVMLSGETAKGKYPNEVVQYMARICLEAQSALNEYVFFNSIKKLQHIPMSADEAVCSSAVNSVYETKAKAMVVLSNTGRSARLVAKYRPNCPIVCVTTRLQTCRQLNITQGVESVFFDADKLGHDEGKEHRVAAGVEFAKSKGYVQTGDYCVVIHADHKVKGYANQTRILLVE
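ATP generated from ADP (0.1 mM) and PEP (0.5 mM) by 0.1 nM LmPK over 1 h at room temperature (pH 7.2 imidazole buffer) was detected by coupled luciferase luminescence. Values were normalized to uninhibited and no-enzyme wells.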
Shiga inhibitor: Shiga toxin inhibition | AID 2315 | Vero cells, Shiga toxin protein synthesis inhibition reporter | actives 9.2% (n = 290,000) | inhibition, % at 38.7 µM; in the data active means inhibition mostly above about 28%, no sharp cut-off; inactive means mostly below about 43%; further: 0% is about no effect
* = called active by the depositor; [ ] = remark or other dose. A selection: hits, their analogues and other compounds. The true share with any hit is near 22%. Unless noted, the call rests on the fitted dose curve; in most records, active means well fitted inhibition curve with a large enough effect; inconclusive means small, poorly fitted or top-dose-only effect, or another doubt; inactive means no such curve, though single readings can be large or run the other way.

How did COc1ccc(S(=O)(=O)N[C@@H](C)C(=O)OCC(=O)Nc2cc3oc4ccccc4c3cc2OC)cc1 do in these assays?
Pf growth 96h: 81.7%; Cycloheximide cs: 14.9*; Pf growth 48h: 50.5%; LmPK inh: 1.0%; Shiga inhibitor: 102.7*

Results for COC(=O)CNC(=O)COC(=O)/C=C/c1ccc2ccccc2n1 ?
Pf growth 96h: -17.2%; Cycloheximide cs: 20.2*; Pf growth 48h: inconclusive; LmPK inh: -3.5%; Shiga inhibitor: 32.1*

What do the screens show for `CCOc1ccc(CCNC(=O)c2nnc(CS(=O)(=O)c3ccccc3)o2)cc1OCC`?
Pf growth 96h: -25.2%; Cycloheximide cs: -4.4; Pf growth 48h: -17.4%; LmPK inh: -4.5%; Shiga inhibitor: -5.3

Results for Cc1ccccc1NC(=O)C[n+]1cc(-c2ccccc2)n2c1CCC2 ?
Pf growth 96h: 5.86µM*; Cycloheximide cs: -1.5; Pf growth 48h: inconclusive; LmPK inh: 0.7%; Shiga inhibitor: 14.0

How did O=C(O)C1CC=CCC1C(=O)NNc1ccccc1 (stereo not drawn) do in these assays?
Pf growth 96h: 9.6%; Cycloheximide cs: 9.5; Pf growth 48h: 3.7%; LmPK inh: -2.2%; Shiga inhibitor: 11.3

How did O=C(O)c1cc(N(Cc2ccccc2O)Cc2cc(O)ccc2O)ccc1O do in these assays?
Cycloheximide cs: -2.8; Shiga inhibitor: -3.9

How did c1csc(-c2nnc(Cc3cccc4ccccc34)o2)c1 do in these assays?
Pf growth 96h: -23.4%; Cycloheximide cs: 17.4*; Pf growth 48h: inconclusive; LmPK inh: 4.6%; Shiga inhibitor: 29.3

How did Nc1ccccc1SCC(=O)N1CCc2ccccc21 do in these assays?
Pf growth 96h: inconclusive; Cycloheximide cs: 41.0*; Pf growth 48h: 63.4%; LmPK inh: 3.4%; Shiga inhibitor: 67.2

How did Cc1ccc(C(=O)COC(=O)C2CC3CCCC(C2)C3=O)cc1[N+](=O)[O-] (stereo not drawn) do in these assays?
Pf growth 96h: 8.2%; Pf growth 48h: inconclusive

Results for CC1(OC(=O)C2CCCC2)C(=O)C=C2C=C(c3ccsc3)N(CC3CC3)C=C2C1=O (stereo not drawn) ?
Pf growth 96h: inconclusive; Cycloheximide cs: -1.6; Pf growth 48h: inconclusive; LmPK inh: -3.8%[11.5 µM]; Shiga inhibitor: -3.4

Results for O=C(CC1SCCNC1=O)Nc1ccc(F)c(Cl)c1 (stereo not drawn) ?
Pf growth 96h: 3.3%; Cycloheximide cs: 9.6; Pf growth 48h: 17.9%; LmPK inh: 3.9%; Shiga inhibitor: 21.1

What do the screens show for `CN(Cc1ccnc2ccccc12)C(=O)C1CCC(=O)N(Cc2ccccc2F)C1` (stereo not drawn)?
Pf growth 96h: inconclusive; Cycloheximide cs: -2.0; Pf growth 48h: -17.5%; LmPK inh: 0.1%; Shiga inhibitor: -11.6

How did O=C(CCNS(=O)(=O)c1cccs1)NCc1ccccc1 do in these assays?
Cycloheximide cs: -1.1; Pf growth 48h: 9.9%; LmPK inh: 0.5%; Shiga inhibitor: -14.4

What do the screens show for `O=C(Nc1ccc(C(=O)NCC2CCN(Cc3ccccc3F)CC2)cc1)C1=CSCCO1`?
Pf growth 96h: inconclusive; Cycloheximide cs: 14.4*; Pf growth 48h: -12.4%; LmPK inh: 0.2%; Shiga inhibitor: 28.6

Results for CC(C)Cn1c(SCC(=O)N2CCN(S(=O)(=O)c3ccccc3)CC2)nc2ccccc21 ?
Cycloheximide cs: -6.1; Pf growth 48h: 3.29µM*; LmPK inh: -1.6%; Shiga inhibitor: -9.3

What do the screens show for `COc1ccc(-n2cc(-c3ccccc3)c3c(=O)[nH]cnc32)cc1`?
Pf growth 96h: 10.4µM*; Cycloheximide cs: -6.6; Pf growth 48h: -24.6%; LmPK inh: 0.9%; Shiga inhibitor: -11.9

How did O=C(N/N=C1\CCCc2oc(C(=O)O)cc21)c1ccccc1 do in these assays?
Pf growth 96h: -15.1%; Cycloheximide cs: 43.6*; Pf growth 48h: 32.4%; LmPK inh: 0.0%; Shiga inhibitor: 74.2*

How did O=C(CSc1nnc(-c2cccs2)o1)N1CCOCC1 do in these assays?
Pf growth 96h: -16.7%; Cycloheximide cs: -2.2; Pf growth 48h: 43.6%; LmPK inh: 1.8%; Shiga inhibitor: -5.3

What do the screens show for `O=C(CSc1nnc(C2CC2)n1Cc1ccco1)NCC(F)(F)F`?
Pf growth 96h: -8.6%; Cycloheximide cs: 5.0; Pf growth 48h: 60.4%; LmPK inh: 6.4%; Shiga inhibitor: 13.3

How did Cc1cc(-c2ccccc2)c2c(=O)n(-c3ccccc3)[nH]c2n1 do in these assays?
Pf growth 96h: 0.0037µM*; Cycloheximide cs: 1.5; Pf growth 48h: 38.3%; LmPK inh: -9.9%; Shiga inhibitor: -6.8

How did O=C(Nc1nnc(Cc2ccc(F)cc2)s1)Nc1ccccc1F do in these assays?
Pf growth 96h: 11.7µM*; Cycloheximide cs: -1.7; Pf growth 48h: -4.5%; LmPK inh: -3.0%; Shiga inhibitor: -3.5

Results for CC(OC(=O)CN1C(=O)c2ccccc2C1=O)C(=O)NC1CCCC1 (stereo not drawn) ?
Pf growth 96h: 18.9%; Cycloheximide cs: -2.2; Pf growth 48h: 28.4%; LmPK inh: -1.5%; Shiga inhibitor: -4.9

How did CCn1ncc(Br)c1C(=O)Nc1cccc(F)c1 do in these assays?
Pf growth 96h: -23.9%; Cycloheximide cs: 13.3; Pf growth 48h: 7.4%; LmPK inh: 3.6%; Shiga inhibitor: 15.7

Results for CC(=O)Cn1c(CN2CCCCC2)nc2ccccc2c1=O ?
Pf growth 96h: 12.0%; Cycloheximide cs: -0.9; Pf growth 48h: 10.4µM*; LmPK inh: -5.4%; Shiga inhibitor: -8.9

What do the screens show for `COc1ccc(C2N(c3ccccc3)CCN2c2ccccc2)cc1O`?
Pf growth 96h: 16.7%; Cycloheximide cs: 26.0*; Pf growth 48h: 21.9%; LmPK inh: 10.0%; Shiga inhibitor: 59.0*

How did CCOC(=O)C(NC(=O)CC)(Nc1ccccc1OC)C(F)(F)F (stereo not drawn) do in these assays?
Pf growth 96h: 48.8%; Cycloheximide cs: 17.1*; Pf growth 48h: 0.6%; LmPK inh: -0.9%; Shiga inhibitor: -3.0

Results for Cc1ccc(-c2csc(NC(=O)c3ccno3)n2)cc1 ?
Pf growth 96h: 57.2%; Cycloheximide cs: 22.2*; LmPK inh: 7.7%; Shiga inhibitor: 21.0

How did O=C(CCNC(=O)c1ccccc1Cl)NC1=NCCS1 do in these assays?
Pf growth 96h: 28.6%; Cycloheximide cs: 4.8; Pf growth 48h: 9.1%; LmPK inh: 10.5%; Shiga inhibitor: -0.6

How did O=C(CCc1nc2ccccc2c(=O)[nH]1)NC1CCN(Cc2ccccc2)CC1 do in these assays?
Pf growth 96h: -10.1%; Cycloheximide cs: -5.1; Pf growth 48h: -10.9%; LmPK inh: 3.2%; Shiga inhibitor: -1.7

How did OC(c1nc2ccccc2[nH]1)C(O)c1nc2ccccc2[nH]1 (stereo not drawn) do in these assays?
Pf growth 96h: inconclusive; Cycloheximide cs: 21.1*; Pf growth 48h: -9.1%; LmPK inh: -0.1%

Results for O=C1c2c(O)ccc(O)c2C(=O)c2c(NCCNCCO)ccc(NCCNCCO)c21 ?
Pf growth 96h: 0.928µM*; Pf growth 48h: 0.828µM*

How did COc1ccc(OC)c(Cc2nnc(CCC(=O)NC3CCCCC3)o2)c1 do in these assays?
Pf growth 96h: 13.1µM*; Cycloheximide cs: 25.0*; Pf growth 48h: 17.8%; LmPK inh: -1.3%; Shiga inhibitor: 29.0*
